In the supplement of paper PMC7858590:

Each compound was assayed on human monocyte-derived macrophages (polarized) (assay: cell shape (eccentricity) Z-score vs DMSO control; higher = more elongated, M2-like morphology). Settings: 5 µM; 24 h; macrophage state: M1-polarized (IFNg + TNFa), cytokines present during treatment.
Protocol: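 Primary-screen hits were rescreened on polarized hMDMs with the differentiating cytokines (IL-4 + IL-13 or IFNg + TNFa) kept in the medium during treatment with compound at 5 uM for 24 h. The eccentricity Z-score vs DMSO wells is averaged over experiments.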
With COc1ccc(-c2oc3ccccc3c(=O)c2O)cc1OC the “cell shape (Z-score)” value was -0.838. In the case of Clc1ccc(C2(c3ccc(-c4cn[nH]c4)cc3)CCNCC2)cc1, the “cell shape (Z-score)” value is reported as 24.9. In the case of CN1CCN(CCOc2cc(OC3CCOCC3)c3c(Nc4c(Cl)ccc5c4OCO5)ncnc3c2)CC1, the “cell shape (Z-score)” value is reported as 4.07. CC1CNCCN1S(=O)(=O)c1cccc2cnccc12 (stereo unspecified) was tested, and the “cell shape (Z-score)” value was -1.72. For O=c1cc(-c2ccccc2F)[nH]c2cc3c(cc12)OCO3, the “cell shape (Z-score)” value was 0.5. O=C(Nc1ccc(OC(F)(F)F)cc1)c1sccc1NCc1ccnc2ccccc12 was tested, and the “cell shape (Z-score)” value was 3.81. With CS(=O)(=O)c1cccc(CNc2nc(Nc3ccc4c(c3)CCC(=O)N4)ncc2C(F)(F)F)c1 the “cell shape (Z-score)” value was -3.99. For COc1cc(C2OC(c3cc(OC)c(OC)c(OC)c3)C(C)C2C)cc(OC)c1OC (stereo unspecified), the “cell shape (Z-score)” value was 4.93. In the case of Cc1ccc(S(=O)(=O)OCC(=O)Nc2ccc(C(=O)O)c(O)c2)cc1, the “cell shape (Z-score)” value is reported as -2.63. In the case of CC1(C)CC[C@]2(C(=O)O)CC[C@]3(C)C(=CCC4[C@@]5(C)CC[C@@H](O)C(C)(C)C5CC[C@]43C)C2C1 (stereo partly specified), the “cell shape (Z-score)” value is reported as -1.9. In the case of CN1CCN(c2nc(C3=C(c4c[nH]c5ccccc45)C(=O)NC3=O)c3ccccc3n2)CC1, the “cell shape (Z-score)” value is reported as -0.285. C(=N\NC1=NCCN1)/c1c2ccccc2c(/C=N/NC2=NCCN2)c2ccccc12 was tested, and the “cell shape (Z-score)” value was 33.2. For COc1cc(-c2ccc(=O)[nH]n2)ccc1OC(F)F, the “cell shape (Z-score)” value was -4.29. With O=c1cc(-c2ccc(O)cc2)oc2cc(O)ccc12 the “cell shape (Z-score)” value was 2.2. C=C1CC[C@@H]2[C@](C)(CO[C@@H]3O[C@H](CO)[C@@H](O)[C@H](O)[C@H]3O)CCC[C@@]2(C)[C@@H]1CCC1=CCOC1=O was tested, and the “cell shape (Z-score)” value was -4.62. In the case of c1ccc2c(Oc3nc(Nc4ccc(N5CCOCC5)cc4)c4ncn(C5CCCCC5)c4n3)cccc2c1, the “cell shape (Z-score)” value is reported as 9.34. For CC(=Cc1ccc(C(=O)O)cc1)c1ccc2c(c1)C(C)(C)CCC2(C)C, the “cell shape (Z-score)” value was -2.82. O=c1cc(-c2cccc3c2Sc2ccccc2S3)oc(N2CCOCC2)c1 was tested, and the “cell shape (Z-score)” value was -7.49. For CC[C@H]1OC(=O)[C@H](C)[C@@H](O[C@H]2C[C@@](C)(OC)[C@@H](O)[C@H](C)O2)[C@H](C)[C@@H](O[C@@H]2O[C@H](C)C[C@H](N(C)C)[C@H]2O)[C@](C)(O)C[C@@H](C)C(=O)[C@H](C)[C@@H](O)[C@]1(C)O, the “cell shape (Z-score)” value was -5.37. In the case of Cc1onc(-c2ccccc2)c1-c1ccc(S(N)(=O)=O)cc1, the “cell shape (Z-score)” value is reported as 7.67. With COc1cccc2c1C(=O)c1c(O)c3c(c(O)c1C2=O)C[C@@](O)(C(C)=O)C[C@@H]3O[C@H]1C[C@H](N)[C@H](O)[C@H](C)O1 the “cell shape (Z-score)” value was 8.83. In the case of C[C@]1(CO)CN(c2cc(C(=O)Nc3ccc4c(c3)-c3c(c(C(N)=O)nn3-c3ccc(F)cc3)CC4)c(Cl)cn2)C[C@@]1(C)CO, the “cell shape (Z-score)” value is reported as -7.03. For C#Cc1cccc(Nc2ncnc3cc(OCCOC)c(OCCOC)cc23)c1, the “cell shape (Z-score)” value was 11.8. In the case of O=C(Cc1ccc(-c2ccc(OCCN3CCOCC3)cc2)cn1)NCc1ccccc1, the “cell shape (Z-score)” value is reported as 9.67. For COc1ccc(N(C(=O)c2ccccc2)S(=O)(=O)c2cc(OC)ccc2OC)cc1, the “cell shape (Z-score)” value was -2.07. For CC1=C(/C=C/C(C)=C/C=C/C(C)=C/CO)C(C)(C)CCC1, the “cell shape (Z-score)” value was 7.5.
